{"source": "PubChem BioAssay AID1240", "about": "(Sanford-Burnham Center for Chemical Genomics, 2008)", "note": "About 800 (1.6%) of roughly 50,000 compounds showed an effect of 50% or more. Many of the other results were omitted from the sample, so strong results are more common in it than they were."}
{"target": "Bcl-2-like protein 10 (Homo sapiens) (UniProt Q9HD36)", "sequence (Q9HD36 whole entry, looked up)": "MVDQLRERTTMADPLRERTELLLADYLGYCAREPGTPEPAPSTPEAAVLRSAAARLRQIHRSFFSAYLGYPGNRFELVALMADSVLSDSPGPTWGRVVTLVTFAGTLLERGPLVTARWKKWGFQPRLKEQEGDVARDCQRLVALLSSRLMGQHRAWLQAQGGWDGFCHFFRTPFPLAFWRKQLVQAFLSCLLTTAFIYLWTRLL", "test": "TR3 peptide-Bcl-B binding displacers, biochemical primary FP assay, phenotype converters (AID 1240);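 also: 0% = Bcl-B with tracer peptide and DMSO and 100% = tracer peptide lacking Bcl-B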", "conditions": "GST-Bcl-B / FITC-TR3 peptide fluorescence polarization; stronger effect = higher value; compound at 3.75 mg/L", "units": {"displacement": "%"}}
{"compound": "COc1ccccc1NC(=O)C1=C(C)NC(=S)NC1c1ccccc1OC", "note": "(stereo unspecified)", "displacement": 6}
{"compound": "Cc1ccccc1NC(=O)c1cc2ccccc2c(/C=N/n2cnnc2)c1O", "displacement": 109}
{"compound": "O=C1/C(=C/C=C/c2ccccc2)SC(=S)N1C1CCS(=O)(=O)C1", "note": "(stereo unspecified)", "displacement": 56.9}
{"compound": "CCCCc1ccc(-c2csc(/C(C#N)=C/c3ccc(O)c(OC)c3)n2)cc1", "displacement": 2.4}
{"compound": "Cc1ccc(-c2noc(-c3cccc([N+](=O)[O-])c3C)n2)cc1", "displacement": 6.9}
{"compound": "Cc1cc(N2C(=O)NC(=O)/C(=C\\c3ccc(N4CCCCC4)o3)C2=O)ccc1Br", "displacement": 55.5}
{"compound": "COc1cc(NC(=O)c2ccc(-c3ccccc3[N+](=O)[O-])o2)ccc1NC(=O)c1ccco1", "displacement": 7.1}
{"compound": "CCCc1[nH]n(-c2nc3ccccc3s2)c(=O)c1C=NCCc1ccccc1", "displacement": -1}
{"compound": "O=C(Nc1ccc(Cc2ccncc2)cc1)c1ccc(Br)o1", "displacement": 13.1}
{"compound": "COc1cc(/C=N/N2C(=O)C3C4C=CC(CC4)C3C2=O)cc(I)c1O", "note": "(stereo unspecified)", "displacement": 3.3}
{"compound": "COc1cc2c(C)nc3c(c(C)nn3C)c2cc1OC", "displacement": -1.5}
{"compound": "O=C(Oc1ccc(/C=N/O)cc1)c1ccc(Br)cc1", "displacement": 1.6}
{"compound": "COC(=O)c1ccc(NC(=O)CC2Sc3ccccc3NC2=O)cc1", "note": "(stereo unspecified)", "displacement": 3.1}
{"compound": "CC1CCCN(Cc2c(O)ccc3cc(-c4nc5ccccc5[nH]4)c(=O)oc23)C1", "note": "(stereo unspecified)", "displacement": 106}
{"compound": "C#CCn1cc(/C=C2\\C(=O)NC(=O)N(c3ccc(Cl)cc3)C2=O)c2ccccc21", "displacement": 37.5}
{"compound": "COC(C(=O)N1CCCCCC1)(c1ccccc1)c1ccccc1", "displacement": 16.8}
{"compound": "O=C(N/N=C/c1ccc([N+](=O)[O-])o1)c1ccc(Cl)c(Cl)c1", "displacement": 19}
{"compound": "O=c1[nH]c2ccc(Nc3nc4ccccc4nc3NS(=O)(=O)c3ccc(Cl)cc3)cc2[nH]1", "displacement": 102}
{"compound": "COc1ccc(N2C(=O)Cn3c2nc2c3c(=O)n(C)c(=O)n2C)cc1", "displacement": 61.6}
{"compound": "O=C1NC(=Nc2cccnc2)S/C1=C\\c1ccc(F)cc1", "displacement": 3.5}
{"compound": "Cc1cccc(NC(=O)C(=O)NCc2ccco2)c1C", "displacement": 11}
{"compound": "COc1cccc(/C=N/NC(=O)c2cc(C)[nH]n2)c1OC", "displacement": -9}
{"compound": "COc1cc(C2OCC3(CO)C(C)C=C(C)C2C3C)ccc1O", "note": "(stereo unspecified)", "displacement": 16.4}
{"compound": "O=c1c(-c2ccccc2)[n+]([O-])c2ccccc2n1O", "displacement": 21.7}
{"compound": "Cc1cc(/C=C2\\SC(=S)NC2=O)c(C)n1-c1cccc([N+](=O)[O-])c1", "displacement": 7.1}
{"compound": "O/N=C/c1cn(-c2ccccc2)nc1-c1ccc(Cl)cc1", "displacement": -3.8}
{"compound": "COc1cc(/C=C2/C(=O)NC(=O)N(c3cccc(C)c3)C2=O)ccc1OCC(=O)O", "displacement": -14.8}
{"compound": "CC(=O)NC1=NC(=O)/C(=C\\c2ccc(C(C)C)cc2)S1", "displacement": -10.2}
{"compound": "COc1cccc(C(=O)Nc2ccc(I)cc2Cl)c1", "displacement": 8.2}
{"compound": "Cc1cc(/C=C2\\C(=O)NC(=O)N(c3ccc4c(c3)OCO4)C2=O)c(C)n1-c1ccccc1", "displacement": 16.1}
{"compound": "Cc1c(C(=O)Nc2ccc(Cl)cn2)oc2ccccc12", "displacement": 15.4}
{"compound": "COc1ccc(/C=C\\C(=O)C2C(=O)c3ccccc3C2=O)cc1", "displacement": 122}
{"compound": "O=C(COc1ccc(I)cc1)N/N=C/c1ccc(-c2ccc([N+](=O)[O-])cc2)o1", "displacement": 59}
{"compound": "O=C(/C=C/c1ccc([N+](=O)[O-])cc1)NC(=S)Nc1ccccc1Cl", "displacement": -3.4}
{"compound": "COC(=O)c1[nH]cnc1C(=O)Nc1ccc(C)cc1C(=O)c1ccccc1", "displacement": -1.6}
{"compound": "CN(C)c1ccc(CC2(CC(=O)c3ccccc3)C(=O)c3ccccc3C2=O)cc1", "displacement": 1.8}
{"compound": "CCN(CC)c1ccc(/C=C2/C(=O)NN(c3ccc(C)cc3)C2=O)c(O)c1", "displacement": 23.1}
{"compound": "O=C(/C=C/c1ccc(-c2ccccc2Cl)o1)c1ccc(F)cc1", "displacement": 6.5}
{"compound": "O=C(c1ccc(Cl)cc1)N1CCC(Cc2ccccc2)CC1", "displacement": 16.4}
{"compound": "Cc1ccc(Cc2cnc(NC(=O)c3cccc([N+](=O)[O-])c3)s2)cc1", "displacement": 26.3}
{"compound": "Nc1nc(Nc2nc(N3CCCC3)cc(C(F)(F)F)n2)cc(C(F)(F)F)n1", "displacement": 12}
{"compound": "CCc1ccc(OCC(=O)Nc2ccc(-c3nc4cc(C)c(C)cc4o3)c(O)c2)cc1", "displacement": 118}
{"compound": "O=C1c2ccccc2-c2onc3ccc(Cl)c1c23", "displacement": 40.4}
{"compound": "Cc1ccc(OCC(=O)NC(C)c2ccccc2)cc1C", "note": "(stereo unspecified)", "displacement": 89.2}
{"compound": "O=C(CCN1C(=O)/C(=C/c2cccs2)SC1=S)Nc1cccnc1", "displacement": 135}
{"compound": "COc1cccc(/C=C/c2cc(C(F)(F)F)[nH]c(=O)n2)c1OC", "displacement": 121}
{"compound": "CC(=O)Oc1ccccc1/C=C1\\C=C(c2ccc(Cl)cc2)OC1=O", "displacement": 108}
{"compound": "COc1cc(/C=N\\n2nnnc2N)ccc1OCc1ccc(F)cc1", "displacement": 10.6}
{"compound": "CCOc1ccc(/C=C2\\SC(=S)N(CCC(=O)Nc3cccnc3)C2=O)cc1", "displacement": 77}
{"compound": "C(#Cc1ccccc1)CN1CCOCC1", "displacement": 2.4}
{"compound": "Oc1ccc(/C=N/Nc2nc3ccccc3s2)c(O)c1", "displacement": 11.1}
{"compound": "COc1ccccc1C/C(N)=N/OC(=O)COc1ccc2ccccc2c1", "displacement": 5.6}
{"compound": "Cn1c(=O)c(N2CCCCC2)c2c3c(cccc31)C(=O)c1ccccc1-2", "displacement": 147}
{"compound": "Cc1cc(NC(=O)CCN2C(=O)/C(=C/c3ccc(F)cc3)SC2=S)no1", "displacement": 19}
{"compound": "O=C(/C=C/c1ccco1)Nc1nc2ccc(Br)cc2s1", "displacement": 59.2}
{"compound": "CC(=O)Oc1ccc2c(C)cc(=O)oc2c1C", "displacement": -10.7}
{"compound": "CC(C)N(Cc1ccccc1)S(=O)(=O)c1ccc(F)cc1", "displacement": 12.3}
{"compound": "COc1ccc(NC(=O)c2ccc(S(=O)(=O)N3CCOCC3)cc2)c2ccccc12", "displacement": -8.9}
{"compound": "Oc1cc(OCc2ccccc2Cl)ccc1-c1[nH]ncc1-c1ccccc1", "displacement": 77.4}
{"compound": "CCc1ccc2oc(-c3ccc(C)c(NC(=O)c4cc(OC)cc(OC)c4)c3)nc2c1", "displacement": 13.4}
{"compound": "Cc1ccc(-c2csc(N)c2C(=O)OC(C)C)cc1", "displacement": -1.9}
{"compound": "COc1cc(/C=C/c2cc(C(F)(F)F)[nH]c(=O)n2)cc(OC)c1OC", "displacement": 2.7}
{"compound": "O=C(Nc1ccc2oc(-c3ccncc3)nc2c1)c1ccncc1", "displacement": 28.9}
{"compound": "COc1cc(C=NN2CCN(Cc3ccc(C)cc3C)CC2)cc(Br)c1O", "displacement": 10.3}
{"compound": "Cc1cccc([N+](=O)[O-])c1N=Cc1ccc(N(C)C)cc1", "displacement": -4.5}
{"compound": "COc1cccc2cc(-c3nc(-c4ccc(Cl)cc4Cl)cs3)c(=O)oc12", "displacement": -11.5}
{"compound": "O=C(Cn1cc(/C=C2\\NC(=S)NC2=O)c2ccccc21)Nc1ccccc1", "displacement": -41.9}
{"compound": "COc1ccc(C2C(C(C)=O)=C(O)C(=O)N2c2nc3ccccc3s2)cc1OC", "note": "(stereo unspecified)", "displacement": -10.4}
{"compound": "COc1ccc(Cl)cc1N(CC(=O)N1CCCCC1)S(=O)(=O)c1ccc(C)c([N+](=O)[O-])c1", "displacement": 2.3}
{"compound": "CCOc1ccc(C(=O)Nc2cccc(-c3nc4cc(C)ccc4o3)c2C)cc1", "displacement": 17.4}
{"compound": "CCOC(=O)c1sc(NC(=O)c2ccc(Cl)cc2Cl)nc1C", "displacement": 17}
{"compound": "C=C1CC(C)OC(c2ccccc2O)C1", "note": "(stereo unspecified)", "displacement": -4.4}
{"compound": "Cc1no[n+]([O-])c1COc1ccc(/C=C2\\N=C(c3ccccc3)OC2=O)cc1", "displacement": -9.9}
{"compound": "COc1ccc(Br)cc1/C=C/C(=O)Nc1cccc(-c2nc3ncccc3o2)c1C", "displacement": 95.3}
{"compound": "CC(=O)Nc1ccc(S(=O)(=O)Nc2ccc(C(=O)Nc3nccs3)cc2)cc1", "displacement": 7.5}
{"compound": "O=C(c1sc2ccccc2c1Cl)N1CCN(Cc2ccc3c(c2)OCO3)CC1", "displacement": 0.4}
